# Assay outcomes from PubChem BioAssay.
# Compounds with a hit are over-represented: about 11% of the library has one in this group of screens.
# FBPA coupling cs: coupling enzyme interference in Giardia aldolase counter-screen; 0.67% of 290,000 active; coupling enzyme system counterscreen, AmpLite Red fluorescence; AID 2472; activity change, negative = inhibition, % at 58.2 µM, hits read low; in the data active means activity change below about -30%
#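 Counterscreen of the coupled detection system alone, without aldolase: glyceraldehyde-3-phosphate coupling enzymes plus AmpLite Red readout. Compounds at 57.5 uM final, 10 min RT preincubation, 20 min RT reaction, fluorescence 525/598 nm.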
# G9a inh: G9a (human) methyltransferase inhibition; Q96KQ7; G9a H3K9 monomethylation, AlphaScreen, 2 h; Potency, µM (doses to about 102 µM), for the others: at the highest dose activity, negative = inhibition, usual class: inhibitors; 8.8% of 350,000 active; AID 504332; further: potency means the concentration at half of the fitted maximal effect; nearly all actives have a fitted effect of over 75% in size
# Target sequence (Q96KQ7 913-1193 limits assumed): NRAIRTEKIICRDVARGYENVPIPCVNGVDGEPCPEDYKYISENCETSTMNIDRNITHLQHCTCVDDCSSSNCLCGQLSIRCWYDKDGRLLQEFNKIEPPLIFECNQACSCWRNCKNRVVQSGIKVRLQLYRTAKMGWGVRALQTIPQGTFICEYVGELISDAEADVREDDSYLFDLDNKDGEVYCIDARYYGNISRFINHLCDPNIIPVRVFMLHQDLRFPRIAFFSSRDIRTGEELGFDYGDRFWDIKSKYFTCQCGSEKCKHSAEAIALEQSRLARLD
#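 Signal arises when biotinylated H3K9 peptide, once monomethylated, bridges streptavidin donor and antibody-captured acceptor beads. Enzyme at 20 nM was preincubated 15 min with test compounds; peptide 500 nM and SAM 20 uM then reacted for 2 h.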
# Tau FP inhib: inhibitors of human tau fibril formation. P10636. K18 P301L tau heparin fibrillization, Alexa594 FP, 6 h. Potency, µM (titrated, usually from 57.7 µM), inactives show at the highest dose activity, negative = inhibition, actives largely listed as inhibitors. 0.39% of 280,000 active. AID 1468; further: potency means the concentration at half of the fitted maximal effect; nearly all actives have a fitted effect of over 55% in size
# Target sequence (P10636 561-689 P618L limits assumed): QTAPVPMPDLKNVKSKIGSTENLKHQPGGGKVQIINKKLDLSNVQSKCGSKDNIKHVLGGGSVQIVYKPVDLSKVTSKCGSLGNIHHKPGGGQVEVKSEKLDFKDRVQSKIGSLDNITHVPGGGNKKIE
#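 Read-out: fluorescence polarization of Alexa 594-labeled tau (0.24 uM), 555 nm excitation, 632 nm emission. Mixtures held 15 uM unlabeled K18 P301L, compound and 20 uM heparin, pH 7 acetate buffer, incubated 6 hr at 37 C.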
# Tau ThT inhib: inhibitors of human tau fibril formation, thioflavin T binding | 2.1% of 270,000 active | Potency, µM (top dose mostly 57.4 µM), without a hit: top-dose activity, negative = inhibition, hits mostly inhibitors | P10636 | recombinant tau K18 P301L, heparin-induced fibrillization, ThT fluorescence; further: potency means the concentration at half of the fitted maximal effect; nearly all actives have a fitted effect of over 55% in size
#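 In this qHTS, human K18 P301L tau is incubated with compound and heparin for 6 hr at 37 C, and Thioflavin T fluorescence then reports fibril load.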
# Sfp PPTase inh: blocks B. subtilis Sfp PPTase activity; Potency, µM, for the others: largest response in the series, negative = inhibition, hits mostly inhibitors; Biochemical Sfp PPTase activity, qHTS; 3.5% of 310,000 active;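 further: the enzyme is Sfp with the accession as filed and its product quenches rhodamine fluorescence; potency means the concentration at half of the fitted maximal effect; 0% = enzyme reaction without inhibitor and -100% = no enzyme wells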
#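 After 15 min at room temperature with compound, 15 nM Sfp received 5 uM rhodamine-CoA plus 12.5 uM BHQ-2-ybbR (50 mM Hepes pH 7.6, 10 mM MgCl2). Rate came from the fluorescence difference over 30 min, ex 525/em 598 nm.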
# Tau fluor counter: counter-screen for tau fibril formation inhibitors | 0.93% of 280,000 active | AID 1463 | Potency, µM (highest dose often 57.7 µM), for the others: at the top dose activity change, negative = decrease | tau K18 P301L (four-repeat tau fragment) Alexa594 fluorescence, heparin fibrillization; further: potency means the concentration at half of the fitted maximal effect; nearly all actives have a fitted effect of over 55% in size
#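 Human K18 P301L tau (15 uM unlabeled plus 0.24 uM Alexa 594-labeled, final) in 100 mM sodium acetate pH 7 was mixed with compound and 20 uM heparin and incubated 6 hr at 37 C.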
# An asterisk follows results filed as active; ? = inconclusive; . = not tested or not shown; ! = not confirmed by another sample; [ ] = another dose, or the depositor's remark. Unless noted, the call rests on the fitted dose curve; in most records, active means well fitted curve in the direction sought with a large enough effect; inconclusive means small, poorly fitted or top-dose-only effect, or another doubt; inactive means no such curve, though single readings can be large; an effect the other way counts as inactive or inconclusive. Unless noted, on the % scale 0 is the no-effect control and ±100 the full control effect.
SMILES,FBPA coupling cs,G9a inh,Tau FP inhib,Tau ThT inhib,Sfp PPTase inh,Tau fluor counter
COCCn1c(N/N=C(C)/C=C/c2ccccc2)nc2c1c(=O)[nH]c(=O)n2C,-4,.,5%,?,40µM*,-9%
COc1ccc(/C=C/C(=O)N2CCN(S(=O)(=O)c3ccccc3)CC2)cc1OC,7,-49%,-1%,2%,7%,-5%
O=C(c1ccco1)N1CCN(CC(O)COc2ccc(Br)cc2)CC1 (stereo not drawn),4,50µM*,.,.,13%,.
Cc1ccc(C)c(NC2=C(c3ccc(C(F)(F)F)cc3)C(=O)c3ccccc32)c1,.,-39%[59 µM],-5%,-10%,.,-23%
Cc1ccc(NC(=O)c2sc3nc(-c4cccs4)ccc3c2N)cc1F,.,?,-9%,?,.,?
COc1ccc(-c2nc3cnc(N4CCNCC4)nc3n(Cc3cccs3)c2=O)cc1,7,-7%[0.501 µM],.,.,?,.
CCc1c(C)sc(NC(=O)Cn2nc(C)c([N+](=O)[O-])c2C)c1C(N)=O,-1,3.5µM*,?,?,11µM*,-10%
Cc1ccc(N2C(=O)c3ccccc3NC2(C(=O)O)c2ccccc2)cc1Cl (stereo not drawn),10,-1%,.,.,24%,.
CSc1ccc(S(=O)(=O)NCC(=O)OCC(=O)N(Cc2ccccc2)C(C)C)cc1[N+](=O)[O-],.,22%[2.33 µM],.,.,.,.
COc1cc(OC)c(C2CC(=O)N3CN(c4ccc(C)cc4)CSC3=C2C#N)cc1OC (stereo not drawn),-31*,-21%[2.33 µM],?,28µM*,5µM*,-28%
N#Cc1nc(/C=C/c2ccc(F)cc2)oc1N1CCCCC1,.,?,0%,?,.,?
CCc1c(C)nc2nncn2c1Nc1ccc(C)c(F)c1,.,4%[59 µM],-2%,-2%,.,2%
Cc1ccccc1N(C)S(=O)(=O)c1nnc(NC(=O)c2ccccc2F)s1,.,4µM*!,-15%,?,21%,-20%
[O-]/C(=C(\C(=S)NCCN1CCOCC1)[n+]1ccccc1)c1ccc(Cl)s1,0,25µM*,-2%,4%,3%,0%
CC1CN(CCCCSc2ccc(Cl)cc2)CC(C)O1 (stereo not drawn),-2,22µM*,.,.,-12%,.
Cc1c(NC(=O)CN(c2ccc(F)cc2)S(=O)(=O)c2ccccc2)c(=O)n(-c2ccccc2)n1C,.,45µM*,.,.,-25%,.
CCOC(=O)CC(=O)CSc1nc2ccccc2c(=O)n1CCc1ccccc1,.,63%[59 µM],-4%,-3%,.,-5%
CC(=O)Nc1ccc2ccccc2c1,0,23%[12.7 µM],0%,-5%,12%,-5%
O=C(NCC(c1cccnc1)N1CCc2ccccc21)c1cccc(Br)c1 (stereo not drawn),.,-4%[59 µM],0%,-1%,.,-23%
Cc1[nH]c(=O)c(C#N)c(C)c1Cl,0,22%[59 µM],-6%,10%,25%,3%
Cc1ccc(S(=O)(=O)N2CCOCC2)cc1-c1n[nH]c(=S)n1-c1ccccc1,.,-8%[12.7 µM],.,.,.,.
C/C(=N\NC(=O)c1ccccc1[N+](=O)[O-])c1c(O)cc(C)oc1=O,-1,10%[59 µM],2%,-8%,20%,-1%
CCNc1ccc(Br)cc(C(=O)/C=C/c2ccc(Cl)cc2Cl)c1=O,-12,8.9µM*,-15%,16µM*,22µM*,-29%
Cc1ccccc1COC(=O)CCC1=NS(=O)(=O)c2ccccc2N1,.,.,.,.,11%,.
COC(=O)c1sc(NC(=O)Cc2cccs2)nc1C,3,28µM*,-1%,-8%,14%,-3%
SMILES,FBPA coupling cs,G9a inh,Tau FP inhib,Tau ThT inhib,Sfp PPTase inh,Tau fluor counter
Cc1ccc2c(=O)c(C(=O)c3ccc(F)cc3)cn(CC(=O)Nc3ccc4c(c3)OCCO4)c2n1,.,-8%[59 µM],-5%,-17%,.,-24%
CC1(OC(=O)CCc2ccccc2)C(=O)C=C2C=C(c3ccc(C#N)cc3)N(Cc3ccccc3)C=C2C1=O (stereo not drawn),-10,-36%[59 µM],?,8.9µM*!,?,-3%[11.6 µM]
N#Cc1ccc(CSc2nnc(Cc3cccs3)n2Cc2ccco2)cc1,-7,?,6%,?,14µM*,1%
CCN(CC)c1ccc(-c2n[nH]c(=S)n2-c2ccccc2)cc1,6,1.4µM*,15%,?,-12%,-16%
Cc1ccc(S(=O)(=O)NNC(=O)Cc2cccn2C)cc1,-1,?,-3%,-6%,15%,-1%
CCc1ccc(NC(=O)CSc2nc(=O)n(Cc3cccnc3)c3c2CCC3)cc1,.,2%[59 µM],0%,-11%,.,-8%
N[C@@H](COP(=O)(O)O)C(=O)O,0,-22%[59 µM],8%,-10%,40µM*!,-11%
Cc1ccc(N2CCN(/N=C/c3ccccc3[N+](=O)[O-])CC2)cc1,3,7.9µM*,0%,5%,7%,2%
O=C(c1cccs1)N1CCC(c2nc3c(nnn3Cc3ccccc3Cl)c(=O)[nH]2)CC1,1,-9%,.,.,-5%,.
Cc1cccc(-n2ccnc2SCC(=O)Nc2ccc(F)cc2F)c1C,.,?,0%,-12%,.,-14%
Cc1nsc2nc3c(F)c(F)c(F)c(F)c3cc12,0,.,.,.,-18%,.
Cc1ccc(N2C(=O)c3ccccc3C2C(=O)c2ccc(O)cc2O)cc1 (stereo not drawn),3,?,?,?,?,?
COc1ccccc1Nc1nc(-c2sc(NC(=O)c3ccc([N+](=O)[O-])cc3)nc2C)cs1,0,45µM*,?,3.5µM*,-9%,10µM*[quencher]
COc1ccc(C(CC(=O)O)NC(=O)c2ccccc2[N+](=O)[O-])cc1 (stereo not drawn),3,.,-4%,-2%,3%,2%
C/C(CCC1CC(C)(C)OC1=O)=N\NC(N)=S (stereo not drawn),-2,8.9µM*,-1%,-2%,45µM*,-2%
O=C1CCN(c2ncccc2[N+](=O)[O-])CC1,1,10%,-8%,-2%,17%,-2%
COc1ccc(N2CSC3=C(C#N)C(c4cc(OC)c(OC)cc4OC)CC(=O)N3C2)c(OC)c1 (stereo not drawn),-48*,3.5µM*,13µM*,8.9µM*,3.5µM*,?
CCOC(=O)C1=C(O)/C(=C/c2ccc(OCC(=O)O)c(OCC)c2)SC1=Nc1ccc(OC)cc1,0,-3%[59 µM],3%,?,13%,13%
